# Experimental data published in PubChem BioAssay.
# Activity calls are given as the source filed them. The rule behind the calls is not given here.
# Target: Pantothenate synthetase (Mycobacterium tuberculosis (strain ATCC 25618 / H37Rv)) (UniProt P9WIL5)
# Test: Recombinant Mtb pantothenate synthetase (PanC) inhibitors, coupled enzyme, confirmatory (AID 375);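 note: 0% = full reaction with vehicle and 100% = no enzyme background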
# Conditions: coupled enzyme assay; at 10 µM, stronger effect = higher value
# Sequence of Pantothenate synthetase (Mycobacterium tuberculosis (strain ATCC 25618 / H37Rv)) (P9WIL5 whole entry, looked up): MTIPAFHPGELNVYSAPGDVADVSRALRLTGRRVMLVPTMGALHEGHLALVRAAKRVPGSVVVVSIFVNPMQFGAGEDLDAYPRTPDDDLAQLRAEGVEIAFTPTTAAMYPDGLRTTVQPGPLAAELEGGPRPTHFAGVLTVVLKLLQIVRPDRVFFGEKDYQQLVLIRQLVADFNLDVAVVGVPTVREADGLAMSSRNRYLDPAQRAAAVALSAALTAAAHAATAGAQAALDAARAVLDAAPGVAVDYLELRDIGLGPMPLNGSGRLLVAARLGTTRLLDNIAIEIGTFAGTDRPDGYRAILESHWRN
row,Structure (SMILES),inhibition
1,CC(C)(Oc1ccc(CCNC(=O)c2ccc(Cl)cc2)cc1)C(=O)O,0% (inactive)
2,CCOC(=O)C(NC(=O)c1ccccc1)(Nc1cc(C)on1)C(F)(F)F (stereo not drawn),0% (inactive)
3,CCOc1ccc(C(=O)Nc2cc(C)on2)cc1OCC,6% (inactive)
4,O=C(CN1CCN(c2nc(-c3ccccc3)cs2)CC1)Nc1ccc2c(c1)OCO2,4% (inactive)
5,COC(=O)c1nnn(-c2ccccc2)c1N,4% (inactive)
6,COc1ccc(C2/C(=C(/O)c3ccccc3)C(=O)C(=O)N2C)cc1 (stereo not drawn),0% (inactive)
7,CCn1c(=O)cc(SCC(=O)N2CCOCC2)c2ccccc21,11% (inactive)
8,CCCCCCCCNC(C)C(O)c1ccc(SC(C)C)cc1 (stereo not drawn),0% (inactive)
9,CC1CCCCC1NC(=O)c1ccc(N2CCCC2=O)cc1 (stereo not drawn),0% (inactive)
10,C=CCOc1nc(N2CCCC2)nc(N2CCCC2)n1,5% (inactive)
11,FC(F)(F)c1ccc(Sc2nnc(-c3cccs3)n2CC2CCCO2)nc1 (stereo not drawn),0% (inactive)
12,CC(=O)NC1=NC(=O)/C(=C/N2CCCCC2)S1,8% (inactive)
13,CC1(C)CC(=O)C(C=NCC2CCNCC2)=C(O)C1,2% (inactive)
14,Cc1cc(N2CCOCC2)nc2ccc(NC(=O)C3CCC(C)CC3)cc12 (stereo not drawn),0% (inactive)
15,Cc1c(Cc2ccccc2)sc(N)c1C(N)=O,0% (inactive)
16,CCOC(=O)N1CCN(S(=O)(=O)c2ccc(F)c(C(=O)Nc3cc(C)cc(C)c3)c2)CC1,7% (inactive)
17,COCCn1c(SCC(=O)c2ccccc2)nc2c(c1=O)SC(C)C2 (stereo not drawn),0% (inactive)
18,C=CCc1ccccc1OCC(O)CNC(C)C (stereo not drawn),8% (inactive)
